Assays:
Conditions in all cases: Compound Concentration (nM):1000
HIPK2 = system: HIPK2
HIPK3 = system: HIPK3
HIPK4 = system: HIPK4
HPK1 = system: T1, HPK1
T1 construct: gene MAP4K1

HUNK = system: HUNK
ICK = system: ICK
IGF1R = system: IGF1R
IKK-alpha = system: T2, IKK-alpha
T2 construct: gene CHUK

IKK-beta = system: T3, IKK-beta
T3 construct: gene IKBKB

IKK-epsilon = system: T4, IKK-epsilon
T4 construct: gene IKBKE

INSRR = system: INSRR
INSR = system: INSR
IRAK1 = system: IRAK1
IRAK3 = system: IRAK3
IRAK4 = system: IRAK4
ITK = system: ITK
[1] = system: JAK1(JH1domain-catalytic)
[2] = system: JAK1(JH2domain-pseudokinase)
[3] = system: JAK2(JH1domain-catalytic)
[4] = system: JAK3(JH1domain-catalytic)
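Further: KINOMEscan scanMAX binding as percent activity remaining versus control; lower means stronger binding.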

SMILES	Percent Control (HIPK2) [%]	Percent Control (HIPK3) [%]	Percent Control (HIPK4) [%]	Percent Control (HPK1) [%]	Percent Control (HUNK) [%]	Percent Control (ICK) [%]	Percent Control (IGF1R) [%]	Percent Control (IKK-alpha) [%]	Percent Control (IKK-beta) [%]	Percent Control (IKK-epsilon) [%]	Percent Control (INSRR) [%]	Percent Control (INSR) [%]	Percent Control (IRAK1) [%]	Percent Control (IRAK3) [%]	Percent Control (IRAK4) [%]	Percent Control (ITK) [%]	Percent Control [1] [%]	Percent Control [2] [%]	Percent Control [3] [%]	Percent Control [4] [%]
COc1cc(N2CCN(C(C)C)CC2)ccc1Nc1nc(Nc2ccc(F)cc2C(=O)NC[C@@H](O)CO)c2cc[nH]c2n1 [GSK1392956A]	23	44	1.4	86	83	100	9.8	100	97	78	1.4	1.1	90	86	89	100	94	89	100	88
C[C@@H](Oc1cc(-n2cnc3ccc(OC4CCN(C)CC4)cc32)sc1C(N)=O)c1ccccc1Cl [GSK579289A]	81	76	15	58	73	96	69	99	100	76	90	64	73	83	94	77	100	75	75	7.2
Cc1cc(O)cc(C)c1/C=C/c1cncc(C(N)=O)c1 [GW435821X]	98	100	100	100	100	100	100	100	100	90	100	93	100	100	100	94	100	59	92	100
COc1cc2ncnc(Nc3ccc4c(cnn4Cc4ccccc4)c3)c2cc1OC.Cl [GW282449A]	100	100	100	100	92	100	100	100	100	100	100	100	100	100	100	100	100	92	100	100
CC1=C(C(=O)Nc2ccc3[nH]ncc3c2)C(c2ccc(Cl)c(Cl)c2)CC(=O)N1 (stereo not shown) [GSK299115A]	92	83	100	100	80	83	93	81	76	100	100	100	88	56	100	74	41	86	13	9.3
COc1cc2ncn(-c3cc(O[C@H](C)c4ccccc4Cl)c(C(N)=O)s3)c2cc1OC [GSK237701A]	84	93	99	26	100	91	97	83	92	81	100	100	64	70	98	82	100	70	46	100
COC(=O)Nc1nc2ccc(Oc3ccc(NC(=O)Nc4cc(C(F)(F)F)ccc4F)cc3)cc2s1.Cl [GW693917A]	88	94	10	51	100	78	100	86	100	71	100	68	97	100	90	74	71	80	57	61
COc1cccc(-n2ncc3c(N/N=C/c4ccncc4)ncnc32)c1 [GW784752X]	33	23	54	100	95	64	100	98	94	100	100	100	37	0	99	100	100	96	66	83
COc1cc(C=NNc2ncnc3c2cnn3-c2ccccc2)ccc1O [GW513184X]	91	75	67	100	58	91	100	100	100	100	100	100	43	28	72	100	100	84	72	81
Cl.O=C(Nc1ccc(Oc2ccc3[nH]c(NC(=O)c4ccccc4)nc3c2)cc1)Nc1cc(C(F)(F)F)ccc1F [GW709042A]	98	100	13	75	90	100	100	75	100	86	100	85	89	100	86	100	99	96	100	77
COc1ccc2c(-c3ccnc(Nc4cccc(OC(F)(F)F)c4)n3)cnn2n1 [GW810372X]	0	2.3	29	83	88	24	100	83	100	62	100	90	19	80	100	100	100	7.5	62	65
COc1cccc(-c2c[nH]c3c(N/N=C/c4ccncc4)ncnc23)c1 [GW814408X]	53	27	59	70	73	33	100	87	100	100	100	93	23	76	59	96	75	80	31	18
NS(=O)(=O)c1ccc(N/N=C2\C(=O)Nc3ccc(-c4cnco4)cc32)cc1 [GW276655]	28	20	51	100	61	8.8	83	55	76	82	83	73	79	100	90	93	100	31	54	16
Cl.O=C(O[C@H]1CN[C@H](C#Cc2cc3ncnc(Nc4ccc5c(cnn5Cc5ccccc5)c4)c3s2)C1)N1CCOCC1 [GSK200398A]	77	92	92	100	100	96	97	100	100	100	100	77	100	77	96	100	96	91	99	90
CN1CCN(C(=O)c2ccc(NC(=O)Nc3ccc(N(C)c4ccnc(Nc5ccc(CS(C)(=O)=O)cc5)n4)cc3)cc2)CC1.Cl [GW830263A]	77	71	74	2.6	35	44	100	90	70	38	100	61	58	0.1	52	98	76	13	4.7	5.4
O=C1Nc2ccc(C(=O)c3ccco3)cc2C1=Cc1cc(Cl)c(O)c(Cl)c1 [GW406108X]	5.3	5.4	59	96	46	68	100	96	100	30	100	91	86	100	64	100	100	7.3	47	2.1
CN(C)c1cc2c(Nc3ccc4c(cnn4Cc4ccccc4)c3)ncnc2cn1 [GW282974X]	90	100	79	100	100	90	100	92	100	76	100	63	100	100	100	87	100	92	100	99
NS(=O)(=O)c1ccc(Nc2ncc(-c3ccccc3)o2)cc1 [GW572399X]	72	75	100	100	92	89	100	90	100	78	100	100	99	100	100	90	100	87	100	71
COc1ccc2[nH]c3c4[nH]c5ccc(OC)cc5c4c4c(c3c2c1)C(=O)NC4=O [GW296115X]	64	44	70	90	91	89	97	89	87	48	95	66	94	66	76	89	100	39	84	47
NS(=O)(=O)c1ccc(N/N=C2\C(=O)Nc3ccc(C(=O)NCCc4c[nH]cn4)cc32)cc1 [GW300660X]	7.5	12	100	74	100	22	100	85	100	100	100	96	82	100	99	100	100	20	80	64

Source: article PMC7826789 (International Journal of Molecular Sciences, 2021)
